For 40 compounds, growth results are on record in PubChem BioAssay (NCI).

Several values for one entry are separate records, joined by “and”; a condition that tells them apart may be missing. Identical values can stand only once. Compounds without any hit were thinned out: in the full panel of roughly 83,000, 20% have a hit.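 For each line, cells grew in 96-well plates with the test compound present at a single concentration for 48 hours.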 Unmarked numbers belong to inactive results. Activity calls are given as the source filed them.

This assay relates to MDA-MB-435 melanoma. As to the kind of experiment: NCI-60 one-dose screen, 48 h (100 = growth as untreated, 0 = no growth, -100 = all killed). To be noted: 10 µM unless noted. As to the method:
Growth inhibition of the MDA-MB-435 human Melanoma tumor cell line is measured as a screen for anti-cancer activity. Cells are grown in 96 well plates and exposed to the test compound for 48 hours. Compounds are tested at a single concentration, which is 10^-5 M for most compounds. The reported endpoint is percent growth (GI% or GIPRCNT), where numbers from 0 - 100% represent growth inhibition, and numbers from -100% - 0 represent cell death. For example, a value of 40 represents 60% growth inhibition. A value of 0 means no net growth occurred over the course of the experiment. A value of -40 indicates 40% of cells at the beginning of the experiment died by the end of the experiment. A value of -100 means all cells are dead at the end of the experiment.
NCI-60 Human Tumor Cell Lines Screen was performed using the standard one-dose NCI protocol, which is described in more detail at https://dtp.cancer.gov/discovery_development/nci-60/default.htm.
Compounds with GIPRCNT values below 10 were considered active. Activity score was based on GIPRCNT using the following formula: […]
Score is 0 for GIPRCNT values of 100 or above, 50 for GIPRCNT values of 0, and 100 for GIPRCNT values of -100.
In the case of `COc1ccccc1Cn1cc(C#N)c(N)c1C(=O)c1ccc(Br)cc1`, the growth was 94.4%. `C/C(=C(\c1ccc(O)cc1)c1ccc(OCCN2CCCCCC2)cc1)c1ccc(Cl)cc1`: the growth was -73.9% (active).

With `Cc1[nH]c(C(=O)Nc2ccccc2OCc2cccc(C(=O)NCCN)c2)cc1Cl`, the growth is 20.6%. With `Oc1[nH]c2ccc(Cl)cc2c1N=Nc1nc(N=Nc2c(O)[nH]c3ccc(Cl)cc23)nc(N2CCCCC2)n1` the figure was 75.8%; with `Cc1ccc(Nc2nc(SC(C)C)nc(-c3ccccc3)c2C#N)cc1`, 102%.

Consider `CCCCCCN1C=C/C(=C\C(=O)n2ccc3ccccc32)c2ccccc21`, for which the growth was 84%. As for `CC(C)(C)OC(=O)Nc1ccc(-c2cccc(Oc3ccc4nnc(Cl)n4n3)c2)cc1`, the growth was 83.7%. With `O=C(CCCCCCN1CC(=O)N2[C@@H](c3ccccc3Br)c3[nH]c4ccccc4c3C[C@H]2C1=O)NO` the figure was 27.8%. With `CN(C)S(=O)(=O)c1ccc(-c2nc(C(Cl)Cl)nc3cc(-c4ccccc4)nn23)cc1` the figure was 81.6%; with `C#CCOc1ccccc1C(OC(=O)c1ccccc1)C(=O)NC(C)(C)C(C)(C)C` (stereo not given), 96.2%.

With `N#Cc1c(-c2cccs2)cc(-c2cnccn2)nc1SCC(=O)N/N=C/c1ccc(Cl)cc1`, the growth was 103%. With `CC(C)C(/C=C/c1[nH]ncc1-c1cc(Cl)ccc1O)N1CCOCC1` (stereo not given), the growth was 95.8%. As for `O=C(CCCCCC/C=C\c1csc(Br)n1)NO`, the figure is 84.4%. `Cc1nc(/N=C(N)/N=C(\N)c2cccc(Br)c2)sc1C`: the growth was 10.8%. As for `CSc1ccc(/C(=N/N=C(N)N)c2ccc(Cl)cc2)cc1`, the figure is -30.1% (active). As for `COc1ccc(-c2c3c(cn2Cc2cccc(OC)c2)-c2oncc2CCC3)cc1`, the figure is 98.1%; as for `COc1cc2cc(Oc3ccc(NC(=O)c4cc(C(F)(F)F)cc(C(F)(F)F)c4)cc3)c(C)nc2cc1OCCN1CCOCC1`, 65.4%. With `CCCCCCOC(=O)c1cc(-c2ccc(F)cc2)nc2ccccc12` the figure was 99.9%; with `CN1CCN(Cc2ccc(NC(=O)c3cncc(C#Cc4cnc5ccc(N)nn45)c3)cc2C(F)(F)F)CC1`, 40.5%. `CCCCCCCCCC(=O)NC(C)(C)C(=O)N1CCC[C@H]1C(=O)N[C@@H](CC(C)C)C(=O)N[C@@](C)(CC)C(=O)N[C@@H](CCC(N)=O)C(=O)N[C@H](CCC(N)=O)C(=O)NC(C)(C)C(=O)NC(C)(C)C(=O)N[C@@H](CCC(N)=O)C(=O)N[C@H](CC(C)C)C(=O)N[C@H](CO)CC(C)C`: the growth is -60.3% (active) and -95.4% (active). `CCc1cc(O)ccc1Nc1cc(-c2ccc(-n3cccn3)cc2)[nH]n1`: the growth was 33%. As for `O=C1CSC(c2cn(-c3ccccc3)nc2-c2ccc(Cl)cc2)N1c1ccccc1` (stereo not given), the figure is 103%; as for `Cc1csc(/N=C(N)/N=C(\N)c2cccs2)n1`, 106%. With `CCN(CC)c1ccc(/C=N/NC(=O)c2ccc(NS(C)(=O)=O)cc2)c(O)c1` the figure was 28.8%. As for `COc1ccc(-c2cc(-c3ccc(N4CCOCC4)cc3)n3c(n2)nc2ccccc23)cc1OC`, the figure is 93.1%.

With `Nc1ccc(Nc2ncnc3sc4c(c23)CCN(Cc2ccccc2)C4)cc1`, the growth is 102%. As for `NC(=O)c1ncn2c(=O)n(CCF)nnc12`, the growth is 82.4%.

In the case of `Cc1ccc2c(n1)C(=O)C(Cl)=C(Nc1cc(C(F)(F)F)cc(C(F)(F)F)c1)C2=O`, the growth was 93.8%. As for `CCc1cc(OC(=O)N2CCN(CCC(C)(COC(C)(C)C)COC(C)(C)C)CC2)ccc1Nc1cc(-c2ccc(-n3cccn3)cc2)[nH]n1`, the figure is 85.3%; as for `COc1cc(C(C)=C(c2ccc(OCCN(C)C)cc2)c2ccc(OCCN(C)C)cc2)ccc1F`, 108%. As for `CC[C@]12C=CCN3CC[C@]4(C(=C(C(=O)OC)C1)Nc1cc5c(cc14)[C@@H]1[C@H](O5)[C@@H](O)[C@@]4(CC)CC(C(=O)OC)=C5Nc6cc(O)ccc6[C@@]56CCN1C46)C32` (stereo not given in full), the figure is -38.2% (active). With `O=C(CSc1nnc(-c2ccc(Cl)cc2)n1-c1ccccc1)Nc1ccccc1Cl` the figure was 80.9%; with `C#C[C@]1(O)CC[C@H]2[C@@H]3CC=C4c5sc(Nc6cccc(F)c6)nc5CC[C@]4(C)[C@H]3CC[C@@]21C`, 29.9%; with `CN1CCN(CCNc2nc(-c3cccc(NS(=O)(=O)c4cccc5c(N(C)C)cccc45)c3)cs2)CC1`, 66%. Consider `C(=N\Nc1nc(N/N=C/c2ccc3c(c2)OCO3)nc(N2CCCCC2)n1)/c1ccc2c(c1)OCO2`, for which the growth is 98.5%. As for `COc1ccccc1N1CCN(C2=C(Cl)C(=O)c3ncccc3C2=O)CC1`, the figure is 57.7%; as for `COc1cc(NC(=O)Nc2cccc(-c3cc(=O)c4c(OC)c(OC)c(OC)cc4o3)c2)cc(OC)c1OC`, 57.1%; as for `COc1cccc(N2CCN(C3=C(Cl)C(=O)c4ncccc4C3=O)CC2)c1`, 3.36% (active). Regarding `CC1=Cc2ccccc2OC12C=Cc1ccccc1O2` (stereo not given), the growth was 105%.

With `O=C1[C@@H]2Cc3c([nH]c4ccccc34)[C@H](c3ccc(Cl)cc3)N2C(=O)CN1C1CCN(Cc2ccccc2)CC1`, the growth is 54.8%.
